Assay outcomes: PubChem, National Center for Advancing Translational Sciences (NCATS)
Compounds with a hit are over-represented: about 17% of the library has one in this group of screens.
DT40 TDP1 no CPT: qHTS for Inhibitors of human tyrosyl-DNA phosphodiesterase 1 (TDP1): qHTS in cells in absence of CPT; DT40 Tdp1-/- hTDP1 cells, no CPT, ATP luminescence, 48 h; Potency, µM (series often up to 46.2 µM), actives largely listed as inhibitors; 420,000 compounds, 15% hits; AID 686978, 2013; further: nearly all actives have a fitted effect of over 55% in size
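Camptothecin absent (DMSO only). Human TDP1-complemented DT40 knockout cells, 400 cells/well, 37 °C for minimum 48 hr; ATP measured via CellTiter-Glo, 30 min dark incubation, luminescence.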
DT40 TDP1 CPT: qHTS for Inhibitors of human tyrosyl-DNA phosphodiesterase 1 (TDP1): qHTS in cells in presence of CPT | 420,000 compounds, 12% hits | Potency, µM (doses to about 46.2 µM), usual class: inhibitors | chicken DT40 Tdp1-/-;hTDP1 cells + 20 nM CPT, ATP luminescence, 48 h; further: nearly all actives have a fitted effect of over 55% in size
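Cell growth measured by CellTiter-Glo luminescence after a minimum 48 h, 37 C compound exposure with 20 nM CPT in Tdp1-knockout DT40 cells stably expressing hTDP1, seeded 400/well; qHTS titration format.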
TDP1 block: qHTS Assay for Inhibitors of Tyrosyl-DNA Phosphodiesterase (TDP1) | recombinant TDP1, AlphaScreen DNA substrate cleavage | AID 485290, 2010 | Potency, µM (series often up to 130 µM), most hits filed as inhibitors | 350,000 compounds, 0.28% hits; further: nearly all actives have a fitted effect of over 40% in size
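Tdp1 1 nM final; 15 min RT w/ cpd; substrate 15 nM, 5 min; beads 10 ug/ml, 10 min; AlphaScreen read. Neg ctrl: no enzyme.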
ClpP mod: qHTS Assay for Activators of ClpP; ATP-dependent Clp protease proteolytic subunit (Bacillus subtilis (strain 168)), P80244; purified B. subtilis ClpP, FRET peptide cleavage, 20 min; Potency, µM (top dose mostly 57.5 µM); 340,000 compounds, 1.9% hits; active means well fitted falling curve with a large enough effect; inconclusive means small, poorly fitted or top-dose-only effect; inactive means no such curve, though single readings can be large or run the other way; further: the source files actives as falling curves though it sought activators and does not explain the sign; nearly all actives have a fitted effect of over 65% in size
Target sequence (P80244 whole entry, looked up): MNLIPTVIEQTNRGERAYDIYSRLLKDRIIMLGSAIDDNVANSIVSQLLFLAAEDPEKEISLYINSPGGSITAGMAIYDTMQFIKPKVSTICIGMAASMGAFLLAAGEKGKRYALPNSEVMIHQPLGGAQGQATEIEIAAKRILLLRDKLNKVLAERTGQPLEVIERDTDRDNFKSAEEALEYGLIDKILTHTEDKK
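FRET quenching reversal measured ClpP activation: 10 microg/mL B. subtilis ClpP at pH 8 with the FRET-FV decapeptide, read at 430 nm after 320 nm excitation. The 20-min minus 0-min signal was scaled between DMSO/no-enzyme wells and ADEP (5.8 microM final).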
Numbers stand for hits; n = inactive; u = inconclusive; x = not tested or not shown; ! = repeats disagree. Unless noted, the call rests on the fitted dose curve; in most records, active means well fitted curve in the direction sought with a large enough effect; inconclusive means small, poorly fitted or top-dose-only effect, or another doubt; inactive means no such curve, though single readings can be large; an effect the other way counts as inactive or inconclusive.

SMILES | DT40 TDP1 no CPT | DT40 TDP1 CPT | TDP1 block | ClpP mod
COC(=O)Nc1nc2ccccc2[nH]1 | 5.8µM | 6.5µM | n | n
CC1(CCl)CN1S(=O)(=O)c1ccccc1 (configuration not stated) | u | 18.4µM | x | n
COc1ccc(C(=O)Nc2ccc3c(c2)N(C)C(=O)c2ccccc2S3)cc1OC | 2.59µM | 2.91µM | n | n
CC(C)n1cnc2c(C(=O)N[C@H]3CN4CCC3CC4)cc(Cl)cc21 | u | u | n | x
COC(=O)C1=C(c2cccc(OCc3ccccc3)c2)C[C@@H]2CC[C@H]1N2C(=O)NCc1ccc([N+](=O)[O-])cc1 | 23.1µM | 18.4µM | n | n
COP(=S)(OC)SCn1nnc2ccccc2c1=O | 23.1µM | u | n | n
Cc1c(P(=S)(c2ccccc2)c2ccccc2)[n+]2ccccc2n1C | 4.11µM | 5.8µM | n | n
COc1ccc2sc(-c3ccccc3OC)c(-c3ccc(OCCN4CCOCC4)cc3)c2c1 | u | u | n | 28.2µM
CC(C)(C)c1[nH]nc2c1C(c1ccoc1)C(C#N)=C(N)O2 (configuration not stated) | u | n | n | n
CC1CCc2cc(F)cc3c(=O)c(C(=O)O)cn1c23 (configuration not stated) | u | n | n | n
COc1ccc(NS(=O)(=O)c2ccc3c(c2)oc(=O)n3C)cc1Cl | 16.4µM | 13µM! | n | n
O=C1c2ccccc2C(=O)C1C(=O)C(c1ccccc1)c1ccccc1 | u | u | n | x
CN1C(=O)/C(=C/c2ccc(Cl)s2)C(=O)NC1=S | 9.2µM | 7.31µM | n | x
CC1CCOC(=O)C=CC=CC(=O)OC2CC3OC4C5OC5(C)C(O)CC4(COC(=O)C1O)C2(C)C31CO1 (configuration not stated) | 0.146µM | 0.146µM | x | n
CN(C)c1ccc(/C=C2\CCCN=C2c2cccnc2)cc1 | x | x | n | x
CCN(CC)S(=O)(=O)c1cc(NC(=O)C(C)N2CC=C(c3ccccc3)CC2)ccc1C (configuration not stated) | 6.51µM | 8.2µM | n | n
c1ccc(CN2CCN(Cc3ccc4ccccc4c3)CC2)cc1 | 16.4µM | 18.4µM | x | n
CNCCC(Oc1ccc(C(F)(F)F)cc1)c1ccccc1 (configuration not stated) | 25.9µM | u | n | n
ClCCN(CCCl)c1ccc(/C=C/c2sc3ccccc3[n+]2CCCCI)cc1 | 2.5µM | 3.2µM | x | n
COc1ccc(-n2nnnc2C(c2cccs2)N2CCC3(CC2)C(=O)NCN3c2ccccc2)cc1 (configuration not stated) | 16µM | u | x | n
CN1CCN(c2cc3c(cc2F)c(=O)c(C(=O)O)cn3-c2ccc(F)cc2)CC1 | 24µM | 11µM | n | x
CCOc1ccc2nc(NC(=O)c3cccn(Cc4ccc(C)cc4)c3=O)sc2c1 | n | n | n | n
CN1CC=C(/C=C/c2ccc(-c3ccccc3)cc2)CC1 | 12µM | 15µM | x | n
Cc1ccc(-n2cc(CNC(C)Cc3cnccn3)c(-c3cccc(C)c3)n2)cc1 (configuration not stated) | 11.6µM | 13µM | n | n
Cc1ccc(C)c(N2CCN(c3ncnc4onc(C)c34)CC2)c1 | 13µM | u | n | n
SMILES | DT40 TDP1 no CPT | DT40 TDP1 CPT | TDP1 block | ClpP mod
O=C(Nc1ccc(Cl)c(C(F)(F)F)c1)C1CCCN(S(=O)(=O)c2cccc3cccnc23)C1 (configuration not stated) | 6.51µM | 7.31µM | n | n
O=C(NCCc1ccc(F)cc1)C(=O)NCC(c1cccs1)S(=O)(=O)c1ccc(Cl)cc1 (configuration not stated) | 11.6µM | 14.6µM | n | n
S=P1(Oc2ccccc2)Nc2ccccc2N1 | n | n | x | x
O=[N+]([O-])c1ccc(N2CCCC2)c(F)c1Br | 23µM | 13µM | n | x
C=CCn1cc(C=C2C(=O)NC(=O)NC2=O)c2ccccc21 | n | n | x | x
COC(=O)C1=C(c2cccc(OCc3ccccc3)c2)C[C@@H]2CC[C@H]1N2C(=O)NCc1cccc(C(F)(F)F)c1 | 16.4µM | 20.6µM | n | n
COc1ccc(CN2CC=C(c3ccc(F)cc3)CC2)cc1Br | 29µM | u | x | x
[2H]C([2H])([2H])[C@H](N)Cc1ccccc1 | n | n | x | x
O=C(CCCCCn1c(=S)[nH]c2ccccc2c1=O)N1CCC2(CC1)OCCO2 | n | n | n | n
CCC(c1nnnn1-c1ccc(OC)cc1)N1CCC2(CC1)C(=O)NCN2c1ccccc1 (configuration not stated) | 10µM | u | x | n
CNC(=O)c1cccn(Cc2cccc(C(F)(F)F)c2)c1=O | u | n | n | x
Cc1ccc(NC(=O)c2snnc2C)cc1Cl | n | n | n | x
Cc1cccc(OC(=O)N2CCOCC2)c1 | n | n | n | n
CCCCOP(=O)(OCCCC)C1(C)CC(=O)CC(C)(C)C1 (configuration not stated) | n | u | x | x
Cc1cccc(C)c1-n1nnnc1C(c1cccc2ccccc12)N1CCC(n2c(=O)[nH]c3ccccc32)CC1 (configuration not stated) | 16µM | 15µM | x | n
CCOc1cc2c(cc1OCC)-n1cccc1C(c1ccc(F)cc1)NC2 (configuration not stated) | u | u | x | n
O=C(COc1ccc(Cl)cc1)N(c1ccc(Cl)cc1)C1CN2CCC1CC2 (configuration not stated) | 16µM | u | x | n
C[C@@H]1O[C@@H](O[C@H]2CC[C@]3(C=O)C4CC[C@]5(C)[C@@H](C6=CC(=O)OC6)CC[C@]5(O)[C@@H]4CC[C@]3(O)C2)[C@H](O)[C@H](O)[C@H]1O (some centres not stated) | 0.326µM | 0.366µM | n | x
CC(C)(C)NCC(O)c1cc(Cl)c(N)c(C(F)(F)F)c1 (configuration not stated) | n | n | x | x
Cc1ccccc1N1CCN(C2CCCN(C(=O)COc3ccccc3)C2)CC1 (configuration not stated) | 20.6µM | 25.9µM | n | n
COc1ccc2c(c1OC)CN1CCc3cc4c(cc3[C@H]1C2)OCO4 | 13µM | 14.6µM | n | n
COc1cc2c(c(OC)c1OC)-c1ccc(O)c(=O)cc1C(NC(C)=O)CC2 (configuration not stated) | 0.0651µM | 0.0259µM | n | x
CC(=O)O[C@@H]1CN2CCC1CC2 | n | n | n | x
CCC[N+](=O)[O-] | x | x | n | x
[O-][Cl+2]([O-])O | x | x | n | x
Cc1ccc2c(c1)Cc1c(C(=O)NC3CCCCC3)nn(-c3ccc(Cl)cc3Cl)c1-2 | x | x | n | x
COc1ccc(-c2c3c(=O)n(C)c(=O)n(C)c3c3n2-c2ccccc2NC3c2ccccc2OC)cc1 (configuration not stated) | 15µM | 10µM | n | u
Cc1ccc(C)c(N2CCN(C(=O)c3cccn4c(=O)c5ccccc5nc34)CC2)c1 | u | u | n | n
CCCCn1c(O)c(C(C)=NCCc2c[nH]c3ccccc23)c(=O)[nH]c1=O | 16.4µM | u | n | n
